# Screening data deposited in PubChem by The Scripps Research Institute Molecular Screening Center.
# Hits are enriched below; roughly 3.4% of the tested compounds scored in any of these assays.
# pPAFAH FP inh: pPAFAH (human) enzyme inhibition | AID 463082 | hit rate 1.5% among 330,000 | inhibition, % at 3.39 µM | recombinant pPAFAH, FP-rhodamine probe fluorescence polarization;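 active = inhibition above the mean inhibition across the screen plus 3 SD, cut at about 25% in these data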;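 note: inhibitors block binding of the rhodamine activity-based probe so polarization drops; 0% = enzyme with DMSO and 100% = wells lacking pPAFAH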
# PAFAH1B2 FP inh: blocks human PAF acetylhydrolase 1b catalytic subunit 2; P68402; recombinant PAFAH1B2, FP-rhodamine activity probe, fluorescence polarization; inhibition, % at 3.39 µM; hit rate 1.2% among 340,000;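 active = inhibition above the mean of all tested compounds plus 3 SD, cut at about 24% in these data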;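 note: 0% = enzyme with DMSO and 100% = wells lacking PAFAH1B2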
# PAFAH2 inh: PAFAH2 (human) inhibition; AID 492956; inhibition, % at 3.39 µM; hit rate 0.99% among 340,000; Q99487; recombinant PAFAH2, FP-rhodamine activity probe, fluorescence polarization;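 active = inhibition above the mean over all tested compounds plus 3 SD, cut at about 30% in these data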;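 note: inhibitors block probe labeling of enzyme so polarization drops; 0% = enzyme with DMSO and 100% = wells lacking PAFAH2 protein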
# PP1 inh: counter-screen for PP5 inhibitors: inhibitors of human PP1-alpha; AID 2235; inhibition, % at 6.7 µM; hit rate 0.9% among 320,000; purified PP1alpha, OMFP fluorescence;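 active = inhibition above the mean inhibition of all tested compounds plus 3 SD, computed separately for each screening campaign, cut at about 15% in these data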
# Target sequence (P62136 whole entry, looked up): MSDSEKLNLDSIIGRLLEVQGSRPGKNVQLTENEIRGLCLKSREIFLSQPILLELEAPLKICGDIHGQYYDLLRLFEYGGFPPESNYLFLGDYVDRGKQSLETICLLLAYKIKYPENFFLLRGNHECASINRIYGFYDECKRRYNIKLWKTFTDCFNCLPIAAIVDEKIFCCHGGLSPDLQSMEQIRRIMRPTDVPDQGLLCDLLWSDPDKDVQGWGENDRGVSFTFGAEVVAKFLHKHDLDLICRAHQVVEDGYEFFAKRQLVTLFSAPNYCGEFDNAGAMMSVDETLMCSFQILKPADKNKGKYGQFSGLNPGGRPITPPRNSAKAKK
# PAFAH1B3 inh: inhibitors of human PAFAH1B3. Q15102. recombinant PAFAH1B3, FP-rhodamine probe, fluorescence polarization. inhibition, % at 3.39 µM. hit rate 0.28% among 340,000;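 active = inhibition above the screen-wide average of all tested compounds plus 3 SD, cut at about 25% in these data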;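 note: 0% = enzyme with DMSO only and 100% = wells lacking PAFAH1B3 protein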
# Target sequence (Q15102 whole entry, looked up): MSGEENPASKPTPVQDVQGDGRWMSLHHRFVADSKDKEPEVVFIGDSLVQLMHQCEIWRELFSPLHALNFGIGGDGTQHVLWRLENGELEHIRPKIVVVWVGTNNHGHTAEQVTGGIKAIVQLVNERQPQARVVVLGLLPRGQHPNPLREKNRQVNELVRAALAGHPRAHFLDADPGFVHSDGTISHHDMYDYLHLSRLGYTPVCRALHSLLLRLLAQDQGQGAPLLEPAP
# PP5 inh: inhibitors of human protein phosphatase 5 (PP5); P53041; purified PP5c, OMFP substrate fluorescence; inhibition, % at 6.7 µM; hit rate 0.18% among 320,000; AID 1987;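 active = inhibition above the campaign's mean inhibition across all tested compounds plus 3 SD, cut at about 9.5% in these data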;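 note: 0% = DMSO only and 100% = 100 µM cantharidin control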
# Active calls of the source: *; . = not tested or not shown.
SMILES,pPAFAH FP inh,PAFAH1B2 FP inh,PAFAH2 inh,PP1 inh,PAFAH1B3 inh,PP5 inh
C=CCn1c(SC2CCOC2=O)nc2sc(CC)cc2c1=O (stereo not drawn),27*,-4,10,-1,4,2
O=C(NCCO)Nc1ccc2nc(-c3ccco3)c(-c3ccco3)nc2c1,72*,.,.,47*,.,-2
CCOC(=O)c1ccc(N2CCN(c3ccccc3F)CC2)c(NC(=O)Nc2cccc(OC)c2)c1,26*,-8,-10,3,-22,6
COc1ccccc1/C=C/C(=O)OCC(=O)NNC(=O)c1ccccc1,18,2,14,-3,17,3
CC(C)=CCc1c(-c2ccc(O)cc2O)oc2c3c(cc(O)c2c1=O)OC(C)(C)C=C3,4,.,.,-3,.,3
CC(C)NC(=O)c1ccc(CN2CCc3ccccc3C2)cc1,.,2,3,.,2,.
Cc1ccc(/C=C2/C(=N)N3N=C(CC(=O)N4CCCC4)SC3=NC2=O)cc1,25*,6,8,-6,2,1
O=C(COC(=O)C12CC3CC(CC(Br)(C3)C1)C2)Nc1ccc2[nH]c(=O)[nH]c2c1,7,37*,3,11,2,1
CCOC(=O)c1c(-c2ccc(F)cc2)csc1NC(=O)C1CC=CCC1C(=O)O (stereo not drawn),-6,7,10,0,5,3
Oc1c(I)cc(I)c2cccnc12,33*,8,7,3,10,-1
Clc1cccc(Cl)c1C1=NOC(c2nnc(-c3ccccc3)o2)C1 (stereo not drawn),-1,1,5,3,8,3
CCCC(C)NC(=O)COC(=O)c1ccc2c(c1)C(=O)N(Cc1ccco1)C2=O (stereo not drawn),25*,3,-10,-4,6,0
O=C(COC(=O)c1cccs1)Nc1ccc(S(=O)(=O)N2CCOCC2)cc1,0,11,-6,-1,9,2
CC(=O)c1ccc(NC(=O)COC(=O)C2C3CC4OC(=O)C2C4C3)cc1 (stereo not drawn),0,-6,25,0,6,1
Cc1ccc(-c2nc(S(=O)(=O)c3ccc(C)cc3)c(SCC(=O)NCC3CCCO3)o2)cc1 (stereo not drawn),6,4,-2,-3,4,0
O=C(O)C1CCCN(S(=O)(=O)c2ccc(Cl)s2)C1 (stereo not drawn),4,29*,-2,-1,6,1
CCn1c(=O)c(C(=O)CN2c3ccccc3CC2C)c(N)n(Cc2ccccc2)c1=O (stereo not drawn),-1,-2,-9,16*,1,0
CC(=O)N1CC2(C)CN(C(C)=O)CC(C)(C1)C2O (stereo not drawn),-2,2,-4,0,10,-5
CCN1C(=O)N/C(=C/c2cc(C)n(Cc3ccccc3)c2C)C1=O,7,82*,2,4,-8,-1
c1ccc(Cn2c(SCc3cn4cccnc4n3)nnc2-c2ccco2)cc1,2,1,-9,-6,1,3
CCOC(=O)CNC(=O)CSc1nc(NCc2ccccc2)nc(N(C)C)n1,2,5,8,-1,1,1
O=C(CCCN1C(=O)/C(=C/c2ccccc2Cl)SC1=S)Nc1cccnc1,2,5,1,17*,-3,3
NC(=O)COC(=O)c1ccccc1Nc1ccc(SC(F)F)cc1,20,1,-1,2,7,6
CCOC(=O)C1CCCN(C(=O)COc2ccc(S(=O)(=O)N(CC)c3ccccc3)cc2)C1 (stereo not drawn),34*,-2,1,-12,8,2
Cc1ccc(Cl)cc1NC(=O)CN1C(=O)NC(C)(C2CC2)C1=O (stereo not drawn),0,1,5,.,10,.
SMILES,pPAFAH FP inh,PAFAH1B2 FP inh,PAFAH2 inh,PP1 inh,PAFAH1B3 inh,PP5 inh
CCCCOc1ccc(CNC(=O)NS(=O)(=O)c2ccc(OCC)cc2)cc1,4,10,-8,-2,-1,1
CC1CCc2cc(F)ccc2N1S(=O)(=O)c1ccc(Cl)nc1 (stereo not drawn),-4,29*,-4,-2,7,4
COc1ccc(N=C2NC(=O)/C(=C/c3ccco3)S2)cc1,10,4,3,1,-3,0
Oc1ccccc1Cn1c(-c2ccccc2O)nc2ccccc21,4,9,-4,-3,13,6
NS(=O)(=O)c1cccc(NC(=O)COC(=O)CSCc2ccccc2)c1,28*,2,14,.,8,.
O=C(CSCc1ccc(Cl)cc1)Nc1nccs1,3,28*,9,0,8,2
CCc1ccc2[nH]c(=O)c(CN(Cc3nnnn3C3CCCC3)C3CCCCC3)cc2c1,1,-2,2,3,0,3
O=c1[nH]c(=S)n(C2CCCCC2)c(O)c1C=NCCN1CCOCC1,7,29*,4,-1,4,2
CCOc1ccccc1N1CC(C(=O)Nc2cc(S(C)(=O)=O)ccc2Cl)CC1=O (stereo not drawn),1,8,-6,-1,8,1
Cc1c(OCC(=O)Nc2cccnc2)ccc2c3c(c(=O)oc12)CCC3,5,0,10,-2,7,2
O=C(c1ccc(S(=O)(=O)Nc2ccccc2)cc1)N1CCCC(C(F)(F)F)C1 (stereo not drawn),28*,1,3,0,-2,1
COc1ccc(NC(=O)N(C)C[C@H]2Oc3c(NC(=O)Nc4ccc(C(F)(F)F)cc4)cccc3C(=O)N([C@H](C)CO)C[C@@H]2C)cc1,1,36*,-3,.,7,.
CCOC(=O)C1CCN(C(=O)COC(=O)CSc2ccc([N+](=O)[O-])cc2)CC1,31*,9,0,-2,5,1
NC(=O)c1sc2nc3c(c(-c4ccc(Cl)cc4)c2c1N)CCCC3,30*,4,7,5,7,5
CN(C)S(=O)(=O)c1cccc(COC(=O)c2ccc(Cl)cc2O)c1,11,4,2,4,0,0
COc1cccc(C(=O)NCc2ccc(-c3nc4ccccc4s3)cc2)c1,5,-1,0,-1,1,-2
Cc1ccnc(SCC(=O)c2ccc([N+](=O)[O-])cc2)n1,4,2,3,0,4,3
O=C(COc1ccc(Br)cc1)N/N=C1/SCC(=O)N1Cc1ccco1,6,9,6,3,3,4
CN(C)c1cccc(/C=C(\C#N)c2ccccc2)c1,34*,6,-5,4,8,1
Cc1ccsc1/C=C1\Oc2cc(OCC(=O)c3ccccc3)ccc2C1=O,-1,3,-8,16*,3,1
O=C1OCCN1c1ccccc1,.,5,-1,.,6,.
CC1(c2ccc3ccccc3c2)NC(=O)N(CC(=O)Nc2cccc(S(=O)(=O)N3CCOCC3)c2)C1=O (stereo not drawn),33*,-2,-10,2,-8,6
